Shown are actives, neighbours in structure and some others; about 4.2% of the full set was active somewhere.
Ec RNAP inh: E. coli RNAP inhibitors, biochemical; E. coli RNA polymerase, fluorescence transcription assay; inhibition, %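 (tested at 10 µM)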; hit rate 0.2% among 62,000; AID 559, 2006; in the data active = inhibition above about 20%;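 note: 0% = enzyme without compound and 100% = no enzyme blank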
PTK2B oligo ant: antagonists of Pyk2 self-association, primary screen, Q293 cells, FERM NanoBiT luminescence, HTS; Protein-tyrosine kinase 2-beta (Homo sapiens), Q14289; active compounds read low; z-score (the deposit names both 25 µM and 10 µM); hit rate 0.83% among 99,000; AID 1347419, 2020;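 active = Z-score of -3 or lower, scaled per plate to the spread of control and sample wells; inactive = z-score above -3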;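 note: negative z-score means lost luminescence so less FERM oligomerization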
CD11b adhes enh: enhancers of CD11b/CD18 adhesion to fibrinogen, primary screen, K562 cells, luminescence. Integrin beta-2 (Homo sapiens) + Integrin alpha-M (Homo sapiens), P05107+P11215. ATPlite luminescence. activation, % at 10 µM. hit rate 0.07% among 93,000;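 active = 10 µM primary screen giving 50% or more activity, confirmed by 40% or more on retest at that dose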
CD11b adhes inh: inhibitors of CD11b/CD18 adhesion to fibrinogen, primary screen, K562 cells, luminescence; Integrin beta-2 (Homo sapiens) + Integrin alpha-M (Homo sapiens), P05107+P11215; hit rate 0.54% among 93,000; AID 1497, 2009; ATPlite luminescence; Mn2+ added to activate the integrin; inhibition, % at 10 µM;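 active = primary inhibition of 50% or more at 10 µM, then 40% or more on retest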
Cav32 inh: Cav3.2 calcium influx blockers – cell-based, Fluo-4 calcium fluorescence, FDSS, MLSMR library, primary screen. B-score at 10 µM. AID 449739, 2010. hit rate 4% among 100,000. Cav3.2-expressing cells; active compounds read low;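 active = single-dose well whose peak fluorescence ratio is a statistical outlier from its plate by either plate-standardised score or position-corrected B-score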
The depositor's hits bear a star; . = no result shown.

SMILES	Ec RNAP inh	PTK2B oligo ant	CD11b adhes enh	CD11b adhes inh	Cav32 inh
Cc1ccc(CN(C(=O)Cn2nnc3ccccc32)C(C(=O)NCc2ccco2)c2cccs2)cc1 (configuration not stated)	-3.8	-1.94	0.0	1.4	-9.36*
CCN1CCN(c2nc(SC)nc3sc4c(c23)CC(C)(C)OC4)CC1	0.3	0.54	-1.7	5.5	-0.787
CN(Cc1ccccc1)c1nc2c(c(=O)[nH]c(=O)n2C)n1Cc1ccccc1	10.7	-0.77	6.2	-9.9	-0.4
COc1ccc(N2CCN(C(=O)CSc3ccccc3)CC2)cc1	7.4	-0.03	-1.2	1.3	-0.254
Cc1ccc(Cl)cc1NC(=O)c1cccc(OC(F)F)c1	.	-0.94	-1.7	-10.1	-1.33
O=C(C1CCCN(S(=O)(=O)c2ccc(Cl)cc2)C1)N(Cc1cccs1)C1CC1 (configuration not stated)	-14.3	-0.59	2.7	21.5	-5.59*
COc1ccc(CN(C(=O)CSc2nnc(-c3ccccc3C)o2)c2ccc(F)cc2)cc1	.	-0.77	.	.	-4.7*
CCOC(=O)N1CCC(NC(=O)C2CCCN(Cc3nc(-c4cccc(Cl)c4)oc3C)C2)CC1 (configuration not stated)	8.5	.	-3.1	59.6*	-2.7
COC(=O)[C@@]1(Cc2ccccc2)[C@H]2c3cc(C(=O)N4CCCC4)n(Cc4ccsc4Br)c3C[C@H]2CN1C(=O)c1ccccc1	.	.	.	.	-0.494
COc1ccccc1C(c1nnnn1Cc1ccccc1)N1CCN(c2nc3ccccc3s2)CC1 (configuration not stated)	4.6	-3.83*	-1.2	-7.6	-4.22*
CCCCC(=O)Nc1ccc(C(=O)Nc2nnc(COC)s2)cc1	.	-0.93	1.1	-3.6	0.292
O=C(CCc1nc2ccccc2[nH]1)Nc1ccccc1F	.	.	.	.	0.49
Cc1ccc(C)c(N2CCN(S(=O)(=O)c3ccc4[nH]c(=O)c(=O)[nH]c4c3)CC2)c1	-0.3	0.24	-1.1	-8.7	-3.14
CC(C)Oc1ccc(C2CC(=O)N(c3ccccc3)C2=O)cc1 (configuration not stated)	.	-1.27	-5.1	3.1	0.109
O=C(NCc1ccco1)c1ccc(S(=O)(=O)N2CCCc3ccccc32)cc1	7.3	-2.37	-2.6	7.3	-3.89*
CCC(C)(C)NC(=O)C(c1ccc(OC)cc1)N(Cc1cccs1)C(=O)CCC(=O)Nc1cc(C)on1 (configuration not stated)	.	0.15	.	.	-5.5*
C=C1CCN([C@@H](CC(C)C)C(=O)NCc2ccco2)S(=O)(=O)c2ccccc21	.	.	.	.	0.459
COc1cc(/C=N/NC(=S)NCCN2CCOCC2)ccc1O	.	1.71	-6.4	7.3	.
C=CCc1ccc(OCCCOc2ccc(C)cc2OC)c(OC)c1	.	-0.26	1.8	20.3	-0.473
O=C(C1=C[C@H](C2CC2)C[C@H](OCc2ccc(CO)cc2)O1)N1CCOCC1	.	.	.	.	0.000818
O=C1N(c2cccc(Cl)c2)C(c2ccc(Cl)cc2)N2CCCN12 (configuration not stated)	.	.	-3.0	4.7	.
O=S(=O)(Nc1ccc(Cc2ccncc2)cc1)c1ccc(Cl)c(Cl)c1	.	-3.03*	.	.	-0.918
O=C(NCc1ccco1)C(c1ccco1)N(CCc1ccccc1)C(=O)Cn1nnc2ccccc21 (configuration not stated)	6.5	-0.27	-2.8	5.0	-6.24*
O=C(Nc1ccn(Cc2ccccc2F)n1)c1ccc(COc2ccccc2Cl)cc1	.	-0.04	-1.4	4.1	.
Cc1cc(C)c(O)c(-c2cc(C(=O)Nc3ccc(S(=O)(=O)N4CCOCC4)cc3)[nH]n2)c1	8.5	-3.19*	0.1	9.4	-0.448
SMILES	Ec RNAP inh	PTK2B oligo ant	CD11b adhes enh	CD11b adhes inh	Cav32 inh
CCc1cc2c(=O)c(-c3cscn3)coc2c(CN(C)C)c1O	-12.5	-3.36*	-1.2	-20.1	0.347
O=C(c1ccc(S(=O)(=O)N2CCCC2)cc1)N1CCN(Cc2ccc3c(c2)OCO3)CC1	2.8	1.4	0.3	-3.9	3.86*
CCC1C(=O)Nc2nc(-c3ccccc3)c(-c3ccccc3)n2N=C1C (configuration not stated)	.	-0.53	-3.9	0.2	-3.02
COc1ccc(NS(=O)(=O)c2cc(NC(=O)[C@@H](NC(=O)c3ccccc3)C(C)C)ccc2C)cc1	.	-0.25	.	.	.
O=C(NCc1ccco1)C(c1cccs1)N(Cc1ccccc1)C(=O)Cn1nnc2ccccc21 (configuration not stated)	8.3	-3.28*	0.8	-3.6	-3.24
COc1cccc(Cn2cnc3c(NS(=O)(=O)c4ccc(Cl)cc4Cl)c(C)c(C)cc32)c1	.	-0.34	.	.	-3.45*

Bioassay records (PubChem BioAssay)
